# Many of the other results were omitted from the sample, so the strongest signals are more common in it than they were.
# B1: CD4 (Rattus norvegicus), P05540 (protein)
# chain: MCRGFSFRHLLPLLLLQLSKLLVVTQGSTSITAYKSEGESAEFSFPLNLGEESLQGELRWKAEKAPSSQSWITFSLKNQKVSVQKSTSNPKFQLSETLPLTLQIPQVSLQFAGSGNLTLTLDRGILYQEVNLVVMKVTQPDSNTLTCEVMGPTSPKMRLILKQENQEARVSRQEKVIQVQAPEAGVWQCLLSEGEEVKMDSKIQVLSKGLNSGGGSGGGTGGGDLAPQMLRELQETNAALQDVRELLRQQVKEITFLKNTVMECDACGLDRNLPPLAPLGPHPETLVKVKDAEDQLGARVGYIELDLNSGKILESFRPEERFPMMSTFKVLLCGAVLSRIDAGQEQLGRRIHYSQNDLVEYSPVTEKHLTDGMTVRELCSAAITMSDNTAANLLLTTIGGPKELTAFLHNMGDHVTRLDRWEPELNEAIPNDERDTTMPVAMATTLRKLLTGELLTLASRQQLIDWMEADKVAGPLLRSALPAGWFIADKSGAGERGSRGIIAALGPDGKPSRIVVIYTTGSQATMDERNRQIAEIGASLIKHW
# Experiments:
# Assay in all cases: glycan array binding signal (z-score within array); higher = stronger binding
# Conditions in all cases: glycan notation: IUPAC condensed, linker removed
# Fuc(a1-2)Gal(b1-4)Glc = target: Fuc(a1-2)Gal(b1-4)Glc
# How it was run: (§1)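 The Consortium for Functional Glycomics database supplied 3228 glycan arrays, of which those lacking an available protein sequence were dropped. The binding signal, a within-array Z-score, was averaged across arrays of the same protein sequence and across linkers. Negative scores can be read as non-binding.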
# [1] = target: Fuc(a1-2)Gal(b1-4)GlcNAc(b1-2)[Fuc(a1-2)Gal(b1-4)GlcNAc(b1-4)]Man(a1-3)[Fuc(a1-2)Gal(b1-4)GlcNAc(b1-2)Man(a1-6)]Man(b1-4)GlcNAc(b1-4)GlcNAc
# How it was run: as §1
# [2] = target: Fuc(a1-2)Gal(b1-4)GlcNAc(b1-3)[Fuc(a1-2)Gal(b1-4)GlcNAc(b1-6)]GalNAc
# How it was run: as §1
# [3] = target: Fuc(a1-2)[Gal(a1-3)]Gal(b1-4)[Fuc(a1-3)]Glc
# How it was run: as §1
# [4] = target: Fuc(a1-2)[Gal(a1-3)]Gal(b1-4)[Fuc(a1-3)]GlcNAc(b1-3)GalNAc
# How it was run: as §1
# [5] = target: Fuc(a1-2)[Gal(a1-4)]Gal(b1-4)GlcNAc
# How it was run: as §1
# [6] = target: Fuc(a1-2)[GalNAc(a1-3)]Gal
# How it was run: as §1
# [7] = target: Fuc(a1-2)[GalNAc(a1-3)]Gal(b1-3)GlcNAc(b1-3)GalNAc
# How it was run: as §1
# [8] = target: Fuc(a1-2)[GalNAc(a1-3)]Gal(b1-4)GlcNAc
# How it was run: as §1
# [9] = target: Fuc(a1-2)[GalNAc(a1-3)]Gal(b1-4)GlcNAc(b1-3)Gal(b1-4)GlcNAc(b1-3)Gal(b1-4)GlcNAc
# How it was run: as §1
# [10] = target: Fuc(a1-2)[GalNAc(a1-3)]Gal(b1-4)GlcNAc(b1-3)GalNAc
# How it was run: as §1
# [11] = target: Fuc(a1-2)[GalNAc(a1-3)]Gal(b1-4)[Fuc(a1-3)]GlcNAc
# How it was run: as §1
# Fuc(a1-3)GlcNAc = target: Fuc(a1-3)GlcNAc
# How it was run: as §1
# [12] = target: Fuc(a1-3)[Gal(b1-4)]GlcNAc(b1-6)GalNAc
# How it was run: as §1
# [13] = target: Fuc(a1-3)[Gal3S(b1-4)]GlcNAc
# How it was run: as §1
# [14] = target: Gal(a1-4)Gal(b1-4)GlcNAc(b1-3)Gal(b1-4)Glc
# How it was run: as §1
# [15] = target: Gal(b1-3)GlcNAc(b1-3)GalNAc
# How it was run: as §1
# [16] = target: Gal(b1-3)GlcNAc(b1-6)Gal(b1-4)GlcNAc
# How it was run: as §1
# [17] = target: Gal(b1-3)[Fuc(a1-4)]GlcNAc(b1-3)Gal(b1-4)GlcNAc
# How it was run: as §1
# [18] = target: Gal(b1-3)[Neu5Ac(a2-6)]GalNAc
# How it was run: as §1
# [19] = target: Gal(b1-4)GlcNAc(b1-3)Gal(b1-3)GalNAc
# How it was run: as §1
# [20] = target: Gal(b1-4)GlcNAc(b1-3)Gal(b1-4)GlcNAc(b1-2)Man(a1-3)[Gal(b1-4)GlcNAc(b1-3)Gal(b1-4)GlcNAc(b1-2)Man(a1-6)]Man(b1-4)GlcNAc(b1-4)[Fuc(a1-6)]GlcNAc
# How it was run: as §1
# [21] = target: Gal(b1-4)GlcNAc(b1-3)Gal(b1-4)GlcNAc(b1-2)[Gal(b1-4)GlcNAc(b1-3)Gal(b1-4)GlcNAc(b1-6)]Man(a1-6)[Gal(b1-4)GlcNAc(b1-3)Gal(b1-4)GlcNAc(b1-2)Man(a1-3)]Man(b1-4)GlcNAc(b1-4)GlcNAc
# How it was run: as §1
# [22] = target: Gal(b1-4)GlcNAc(b1-3)Gal(b1-4)GlcNAc(b1-3)Gal(b1-4)GlcNAc(b1-3)Gal(b1-4)GlcNAc(b1-2)Man(a1-3)[Gal(b1-4)GlcNAc(b1-3)Gal(b1-4)GlcNAc(b1-3)Gal(b1-4)GlcNAc(b1-3)Gal(b1-4)GlcNAc(b1-2)Man(a1-6)]Man(b1-4)GlcNAc(b1-4)[Fuc(a1-6)]GlcNAc
# How it was run: as §1
# [23] = target: Gal(b1-4)GlcNAc(b1-3)Gal(b1-4)GlcNAc(b1-3)Gal(b1-4)GlcNAc(b1-3)Gal(b1-4)GlcNAc(b1-3)Gal(b1-4)GlcNAc(b1-2)Man(a1-3)[Gal(b1-4)GlcNAc(b1-3)Gal(b1-4)GlcNAc(b1-3)Gal(b1-4)GlcNAc(b1-3)Gal(b1-4)GlcNAc(b1-3)Gal(b1-4)GlcNAc(b1-2)Man(a1-6)]Man(b1-4)GlcNAc(b1-4)[Fuc(a1-6)]GlcNAc
# How it was run: as §1
# [24] = target: Gal(b1-4)GlcNAc(b1-6)[Gal(b1-3)]GalNAc
# How it was run: as §1
# Gal3S(b1-3)GlcNAc = target: Gal3S(b1-3)GlcNAc
# How it was run: as §1
# [25] = target: Gal3S(b1-4)[Fuc(a1-3)]Glc6S
# How it was run: as §1
# Gal3S6S(b1-4)GlcNAc = target: Gal3S6S(b1-4)GlcNAc
# How it was run: as §1
# [26] = target: GlcNAc(b1-3)Gal(b1-4)GlcNAc(b1-3)Gal(b1-4)GlcNAc(b1-3)Gal(b1-4)GlcNAc(b1-3)Gal(b1-4)GlcNAc(b1-2)Man(a1-3)[GlcNAc(b1-3)Gal(b1-4)GlcNAc(b1-3)Gal(b1-4)GlcNAc(b1-3)Gal(b1-4)GlcNAc(b1-3)Gal(b1-4)GlcNAc(b1-2)Man(a1-6)]Man(b1-4)GlcNAc(b1-4)[Fuc(a1-6)]GlcNAc
# How it was run: as §1
binder,measurement,setting,value
B1,glycan array binding signal (z-score),Fuc(a1-2)Gal(b1-4)Glc,1.27
same,glycan array binding signal (z-score),[1],1.76
same,glycan array binding signal (z-score),[2],-0.242
same,glycan array binding signal (z-score),[3],0.448
same,glycan array binding signal (z-score),[4],-0.228
same,glycan array binding signal (z-score),[5],1.9
same,glycan array binding signal (z-score),[6],-0.738
same,glycan array binding signal (z-score),[7],2.41
same,glycan array binding signal (z-score),[8],-0.98
same,glycan array binding signal (z-score),[9],3.72
same,glycan array binding signal (z-score),[10],-0.665
same,glycan array binding signal (z-score),[11],2.67
same,glycan array binding signal (z-score),Fuc(a1-3)GlcNAc,-1.59
same,glycan array binding signal (z-score),[12],0.46
same,glycan array binding signal (z-score),[13],-0.413
same,glycan array binding signal (z-score),[14],3.31
same,glycan array binding signal (z-score),[15],0.109
same,glycan array binding signal (z-score),[16],-1.04
same,glycan array binding signal (z-score),[17],-0.072
same,glycan array binding signal (z-score),[18],-1.09
same,glycan array binding signal (z-score),[19],3.12
same,glycan array binding signal (z-score),[20],2.88
same,glycan array binding signal (z-score),[21],2.6
same,glycan array binding signal (z-score),[22],2.6
same,glycan array binding signal (z-score),[23],2.8
same,glycan array binding signal (z-score),[24],-1.17
same,glycan array binding signal (z-score),Gal3S(b1-3)GlcNAc,-0.868
same,glycan array binding signal (z-score),[25],3.99
same,glycan array binding signal (z-score),Gal3S6S(b1-4)GlcNAc,-0.623
same,glycan array binding signal (z-score),[26],-0.266
